# Screening results as filed in PubChem.
# A selection: hits, their analogues and other compounds. The true share with any hit is near 5.7%.
# TGFb inhibitor: TGF-b pathway inhibition; Potency, µM (doses to about 46.1 µM), hits mostly inhibitors; 410,000 compounds, 1.2% hits; HepG2 CAGA-GFP TGF-b/SMAD3 reporter, GFP fluorescence, 18 h; TGF-beta stimulated, 500 pg/mL final; AID 588855; also: nearly all actives have a fitted effect of over 65% in size
#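 Read-out: total well GFP (ex488/em500-530) summed from mean per-cell fluorescence. Cells: HEPG2 CAGA-GFP, 1% FBS DMEM, 18 h at 37 degrees C with 500 pg/mL final TGF-beta. Unstimulated wells served as the full-inhibition control; stimulated DMSO wells = 0%.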
# ATXN2 expr inh: reduces ATXN2 reporter expression in HEK-293 cells; Potency, µM (highest dose often 57 µM), most hits filed as inhibitors; 360,000 compounds, 0.72% hits; HEK-293 ATXN2-luciferase reporter, luminescence, 24 h; AID 1745845; also: nearly all actives have a fitted effect of over 55% in size
#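 ATXN2-luciferase reporter cells (luciferase flanked by upstream and downstream ATXN2 gene portions) were treated 24 h at 37 °C with compounds at up to 57 uM. SteadyGlo luminescence gave expression; GF-AFC fluorescence gave viability.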
# ATXN viability: cell viability loss in ATXN counter-screen; S2 cells (HEK-293 line with an ATXN2-luciferase reporter) viability, CellTiter-Fluor protease fluorescence, 24 h; Potency, µM (top dose mostly 56.7 µM), most hits filed as cytotoxic; 400,000 compounds, 0.49% hits; AID 651635; also: nearly all actives have a fitted effect of over 40% in size
# IL1B secr inh: inhibitors of inflammasome signaling (IL-1 beta secretion); THP-1 LPS/ATP IL-1B secretion, AlphaLISA, 16 h; stronger effect = lower value; activity change, % at 57.5 µM; 360,000 compounds, 4.7% hits; in the data active = activity change below about -50%; inconclusive = mostly about -30% to -49%
#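 Secreted IL-1B measured by AlphaLISA bead assay after 16 h compound exposure of THP-1 cells; compounds (final up to 57.5 uM) added 1 h before LPS (250 ng/mL) and ATP (1.25 mM) stimulation; lower signal means less secretion.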
# HepG2 viability: counter-screen for TGF-b inhibitors: cytotoxicity in HepG2 cells | 410,000 compounds, 0.76% hits | Potency, µM (top dose mostly 46.1 µM), usual class: cytotoxic | AID 588856 | HepG2 CAGA-GFP viability, ATP luminescence, 18 h
#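 CellTiter-Glo luminescence gave cytotoxicity after 18 hours at 37 degrees C. The cells were HepG2 CAGA-GFP in 1% FBS DMEM, stimulated with 500 pg/mL TGF-beta after compound addition. %Activity was normalised to no-cell wells (complete cell-killing) and DMSO (no toxicity), and curves were fitted and classified.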
# Hits are given with their value; i = inactive; ? = inconclusive; nt = no result shown; ! = not active in a repeat; [ ] = dose if it differs, or a comment. Unless noted, calls follow the shape of the dose curve; as a rule, active = well fitted curve in the direction sought with a large enough effect; inconclusive = small, poorly fitted or top-dose-only effect, or another doubt; inactive = no such curve, though single readings can be large; an effect the other way counts as inactive or inconclusive.
SMILES,TGFb inhibitor,ATXN2 expr inh,ATXN viability,IL1B secr inh,HepG2 viability
O=C(N/N=C/c1cc(Br)ccc1O)Nc1ccccc1,?,i,?,-97,i
NC(=O)CSc1nnc(-c2cccc(S(=O)(=O)N3CCOCC3)c2)n1C1CCCCCC1,?,i,?,i,i
O=C(N/N=C/c1ccc(O)c2ncccc12)c1cccc(Br)c1,13µM,?,?,i,i
Cc1nc(-c2ccc(F)cc2)c(CC(=O)N(C)CC(=O)Nc2ccccc2Cl)s1,i,i,i,i,i
CN1OC[C@@H]2CN[C@H](c3ccc(-c4cc5ccccc5o4)cc3)C[C@@H]21,i,0.2µM,i,i,i
N#Cc1ccccc1CSc1ccc(-c2nc3ccccc3[nH]2)cn1,i,i,?,-71,i
COc1ccc(/C=C2\C(=O)N(c3c(Cl)cc(Cl)cc3Cl)N=C2NC(=O)c2cccc([N+](=O)[O-])c2)cc1,i,32µM,nt,-105,i
OC1CCN(Cc2ccc3c(c2)CN(Cc2ccc(Oc4ncccn4)cc2)CCO3)CC1,nt,nt,i,nt,nt
O=C(Nc1nc(-c2ccccn2)cs1)Nc1ccc(F)cc1F,?,14.1µM,?,-83.5,i
COC(=O)c1ccc(NC2(C#N)C(=O)Nc3ccccc32)cc1 (centres undefined),i,i,i,i,i
Nc1nn2cc(-c3ccccc3)nc2c2ccccc12,?,i,i,-100,i
CC(C)C(=O)Nc1ccc(C(=O)N/N=C/c2cc(Br)cc(Br)c2O)cc1,?,?,nt,i,i
CCc1ccccc1Nc1nn2c(=O)c3ccc(C(=O)NCc4cccs4)cc3nc2s1,i,nt,nt,nt,i
CC1=NN(c2ccccc2)C(=O)/C1=C\c1sccc1C,?,i,i,nt,i
CCC(C(=O)Nc1ccccc1OC)n1c(C(=O)OC)cc2ccsc21 (centres undefined),?,i,i,-57,i
Cc1cc(C=Nc2ccc(/C=C/c3ccnc4ccccc34)cc2)ccc1N(C)C,i,nt,nt,nt,i
Cc1cccc(N2CCN(C(=O)NC3CCCCC3)CC2C)c1 (centres undefined),i,22µM,?,i,i
COc1cc(OC)c(NC(=S)Nc2cc(Cl)cc(Cl)c2)cc1Cl,?,?,?,-91,i
O[C@@H]1CO[C@H]2[C@@H]1OC[C@@H]2O,nt,i,?,nt,nt
COc1cc(-c2nc(-c3ccccc3)c(-c3ccc(Br)cc3)[nH]2)cc(OC)c1O,13µM,?,?,nt,i
Cc1cc(Cl)c(S(=O)(=O)N2CCN(c3ccc(F)cc3)CC2)cc1OCC(=O)NC1CCCCC1,i,i,?,-75.5,i
CN(C)c1ccc(CCC2C=Cc3ccccc32)cc1 (centres undefined),i,nt,nt,nt,i
CCCCNC(=O)C[C@@H]1C[C@@]2(C(=O)OC)CCCCC=C2N(Cc2ccc3c(c2)OCO3)C1=O,nt,nt,nt,-61,nt
Cc1cccc(N=C2NC(=O)/C(=C/C=C/c3ccco3)S2)c1,i,i,i,i,i
C(=C\c1ccnc2ccccc12)/c1ccc2ccccc2n1,?,nt,nt,nt,i
SMILES,TGFb inhibitor,ATXN2 expr inh,ATXN viability,IL1B secr inh,HepG2 viability
c1ccc(N2CCN(c3ncnc4c3nc3n4CCCCC3)CC2)cc1,i,?,i,nt,i
COc1cc(=O)n2c(c1C(=O)NC(C)c1ccco1)CCN(Cc1ccccc1C(F)(F)F)CC2 (centres undefined),nt,nt,i,nt,nt
C=CC(=O)Nc1ccc(CN2C(=O)N(c3c(Cl)c(OC)cc(OC)c3Cl)Cc3cnc(NCCCCN(CC)CC)nc32)cc1,?,?,11µM,-67,i
O=C(Nc1nc(-c2ccco2)cs1)c1ccccc1,i,i,i,i,i
CCOC(=O)c1c(C)[nH]c(C(=O)OCC(=O)Nc2sc(C(=O)N(C)C)c(C)c2C(=O)OCC)c1C,i,i,i,-51.3,i
N/C(=C\C(=O)c1cc(Cl)ccc1O)C(Cl)(Cl)Cl,10µM,20µM,?,i,i
COc1ccc(CCNC(=O)c2ccc3c(c2)ncn3-c2ccc(C(C)C)cc2)cc1OC,?,25µM,?,nt,i
CCc1cccc(-n2c(=O)c3cccnc3n2CC(=O)NCc2ccccc2Cl)c1,i,nt,nt,nt,i
COc1ccc(S(=O)(=O)N(C)C)cc1NC(=O)c1ccc2c(c1)OCCO2,i,i,i,-57,i
CCCN(C(=O)CCCSc1nc2ccccc2[nH]1)c1c(N)n(Cc2ccccc2)c(=O)[nH]c1=O,i,i,i,i,i
COc1cccc(NC(=S)NC(=O)/C=C/c2ccc(F)cc2)c1,i,i,i,?,i
Cc1ccc(Cn2c(Cc3ccccc3)nc3ccccc32)cc1,?,?,?,i,15.8µM!
COc1cc(CNC2CCCC2)cc(Cl)c1OCc1ccccc1Cl,?,?,?,-93.8,i
Cc1ccc2onc(CC(=O)N3CCN(c4cc(Cl)ccc4C)CC3)c2c1,?,?,i,nt,i
C(=C\c1ccccc1)/CN1CCN(C(c2ccnc3ccccc23)c2nnnn2C2CCCC2)CC1 (centres undefined),10µM,i,?,i,i
Cc1cc(Cl)c(S(=O)(=O)Nc2ccon2)cc1OCC(=O)NC1CCCCC1,?,i,i,i,i
Cc1ccc(-c2cc[n+](Cc3ccccc3)cc2)cc1,i,i,i,-72,i
CCOC(=O)C1CCN(C(=S)Nc2ccccc2)CC1,i,i,i,i,i
OC(c1ccccc1)(c1ccccc1)C1CCN(CCCOc2ccc3c(c2)CCCC3)CC1,nt,18µM,25µM,-115,nt
S=C(Nc1ccc(Cl)c(Cl)c1)NC1CCCCC1,?,?,i,-95,i
CN(CC(=O)Nc1ccccc1Br)C(=O)c1ccccc1OCc1ccc(F)cc1,i,i,i,i,i
CCOc1cc(C(=O)NCC(c2ccc(N(C)C)cc2)N2CCOCC2)cc(OCC)c1OCC (centres undefined),i,nt,nt,nt,i
O=C1CC(c2ccc(F)cc2)CC2=C1C(c1ccc([N+](=O)[O-])o1)Nc1ccccc1N2 (centres undefined),i,i,i,-74,i
COC(=O)C=CC(=O)OC,nt,i,nt,nt,nt
N#CCC(=O)N1CCN(Cc2ccc3c(c2)OCO3)CC1,i,nt,i,i,1.6µM
SMILES,TGFb inhibitor,ATXN2 expr inh,ATXN viability,IL1B secr inh,HepG2 viability
O=C1/C(=C/c2ccc([N+](=O)[O-])cc2)C=C(c2ccccc2)N1c1ccc(O)cc1,i,20µM,?,-99,i
CCc1cccc(C)c1Nc1c(-c2ccc(N(C)C)cc2)nc2cnccn12,16µM,?,?,nt,16µM
Cc1ccc(N(CC(=O)Nc2ccc(Br)c(C)c2)S(=O)(=O)c2cccs2)cc1,i,i,i,nt,i
Cc1ccnc(NC(c2ccsc2)c2ccc3ccc(C)nc3c2O)c1 (centres undefined),?,i,i,-84,i
Cc1ccc(CNC(=O)CCCN2C(=O)COc3ccc(C)cc32)cc1,i,i,i,nt,i
C=C(C)CSc1nc2sc3c(c2c(=O)n1-c1ccccc1)CCC(C)C3 (centres undefined),i,i,i,nt,i
O=C(c1ccc(COc2ccccc2Br)cc1)N1CCCCC1,i,i,i,-58,i
